Only some compounds are listed: those with a hit (about 11% of all), similar ones and a draw of the others.
AMA1 RON2 block – inhibitors of Plasmodium falciparum AMA1-RON2 interaction; AlphaScreen AMA1-biotinylated RON2 peptide binding; Potency, µM (doses to about 58.2 µM), actives largely listed as inhibitors; 360,000 tested, 0.2% active; AID 720542; further: nearly all actives have a fitted effect of over 45% in size
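AMA1 (3D7) with his tag at 25 nM final met compounds first, then biotinylated RON2 peptide at 25 nM; detection used donor plus acceptor beads, 10 µg/mL apiece, read by AlphaScreen after 30 min at room temperature.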
Pf growth 96h – inhibits malaria parasite growth, 96 h; Potency, µM (titrated, usually from 28.7 µM), usual class: inhibitors; P. falciparum luciferase reporter growth, 96 h; 320,000 tested, 6.9% active
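Two-generation exposure (96 h) targets delayed-death phenotype. Reporter parasites carrying integrated firefly luciferase, in red cells at 2% hematocrit and 0.05% parasitemia final, kept at 37 C, 5% CO2; luminescence loss indicates inhibition.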
Pf growth 48h – P. falciparum growth inhibition at 48 hours (one generation); P. falciparum luciferase growth in erythrocytes, 48 h; Potency, µM (top dose mostly 28.7 µM), hits mostly inhibitors; 310,000 tested, 5.9% active
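Luciferase-expressing P. falciparum in infected erythrocytes (2% hematocrit, 0.1% parasitemia final) in RPMI 1640/0.5% Albumax were exposed to compound for 48 hours at 37 C, 5% CO2; growth read as luminescence.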
HCV inh – inhibitors of hepatitis C virus infection. Huh7.5.1 HCVcc-Cre infection, luciferase reporter, 44 h. Potency, µM (top dose mostly 41.8 µM), actives largely listed as inhibitors. 340,000 tested, 3.4% active. AID 651820
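Seed cells (1,000/well) for 4 h; treat with compound and infect with HCVcc-Cre, moi about 0.5. Incubate 44 h, then detect luciferase activity.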
Hits are given with their value; n = inactive; u = inconclusive; x = no result shown; [ ] = remark or other dose. The call rests on the fitted dose curve; in most records, active means well fitted curve in the direction sought with a large enough effect; inconclusive means small, poorly fitted or top-dose-only effect, or another doubt; inactive means no such curve, though single readings can be large; an effect the other way counts as inactive or inconclusive.

SMILES	AMA1 RON2 block	Pf growth 96h	Pf growth 48h	HCV inh
Cc1ccc(SC(C)C(=O)NCC(C)C)cc1 (stereo unspecified)	n	n	14.7µM	n
COc1cc(C#N)ccc1OCC(=O)Nc1cccc(S(=O)(=O)N(C)c2ccccc2)c1	n	x	x	x
Cc1ccsc1/C=N\NC(=O)CC(=O)NCc1ccccc1	n	n	n	n
c1ccc(CN2CCC3CC2c2cc(N4CCCCC4)ccc23)cc1 (stereo unspecified)	n	x	x	x
N#Cc1ccc(NC(=S)N2CCC3CC2c2cc(-c4ccc5c(c4)OCO5)ccc23)cc1 (stereo unspecified)	n	x	x	x
COc1cc2[nH]c(=S)nc(NCc3cccs3)c2cc1OC	n	n	u	25µM
COc1ccc(CCN2CC(C(=O)N3CCN(C(C)=O)CC3)CCC2=O)cc1 (stereo unspecified)	n	n	n	n
COc1ccc(-c2nc3ccc(C)cn3c2CC2CCCCC2)cc1OC	n	x	x	x
COCCn1c(-c2ccc(OC)cc2)c(-c2ccc(OC)cc2)oc1=O	n	13.1µM	8.28µM	n
CCc1ccccc1-n1nnnc1SCC(=O)Nc1cc(C)on1	n	9.3µM	n	n
COc1cccc(Cn2cnc(-c3ccccc3OC)c2C2CC2)c1	n	x	x	x
CN(CCN1CCOCC1)C(=O)c1cc(COc2ccc(F)c(F)c2)on1	n	n	n	n
COc1ccc(-c2noc(CN3CCCC(OCc4ccccn4)C3)n2)cc1 (stereo unspecified)	n	u	u	u
O=C(CN(c1ccc(Cl)c(Cl)c1)S(=O)(=O)c1ccccc1)N1CCc2ccccc2C1	n	n	u	u
CCOC(=O)NCc1ccc(S(=O)(=O)Nc2c(C)cccc2C)cc1	n	x	n	n
CCOC(=O)C1=C(N)n2c(s/c(=C\c3ccco3)c2=O)=C(C(=O)OC(C)C)C1c1ccco1 (stereo unspecified)	u	u	2.9µM	u
Cc1cc(OCC(=O)Nc2ccc(S(=O)(=O)N3CCN(C)CC3)cc2)ccc1Cl	n	11.7µM	4.15µM	u
CN1CCN(C(=O)/C=C/c2c(F)cccc2Cl)CC1	n	n	n	n
O=C1C(=O)N(CC2CCCO2)C(c2ccccc2[N+](=O)[O-])/C1=C(/O)c1ccccc1 (stereo unspecified)	n	n	n	n
O=S(=O)(Cc1ccccc1Cl)NCCc1ccccc1	n	n	n	n
O=S(=O)(c1ccc(F)cc1)N1CCc2ccccc21	n	n	n	n
O=[N+]([O-])c1cc(S(=O)(=O)C(F)(F)F)ccc1Sc1nc2ccccc2s1	u	9.3µM	u	n
Nn1c(COc2ccccc2F)nnc1SCC(=O)NC1CCCCC1	n	n	n	n[8.37 µM]
Cc1ccc(C(=O)Nc2ncn[nH]2)cc1	n	u	n	n
Cc1cc(C)n(-c2ccc(NC(=O)C3CCCCN3C(=O)c3ccc(C)s3)cc2)n1 (stereo unspecified)	n	n	u	n
SMILES	AMA1 RON2 block	Pf growth 96h	Pf growth 48h	HCV inh
O=C(Nc1ccccc1)c1ccc2nc(-c3ccco3)c(-c3ccco3)nc2c1	n	x	u	8.91µM
CCn1c(/C=C/Nc2ccccc2)[n+](CC)c2cc(Cl)c(Cl)cc21	n	u	7.4µM	u
CC(C)(C)c1ccc(-c2nc(C=O)c3ccccn23)cc1	n	n	n	n
Cc1ccc2nc(Nc3ccc(C)c(C)c3)c3nncn3c2c1	n	n	u	22µM
COC(=O)[C@@]12CCCCN1[C@H](c1ccc(-c3cccc(Cl)c3)c(OC)c1)[C@H]1C(=O)N(C)C(=O)[C@H]12	n	u	u	n
Cc1c(C(=O)N2CCc3ccccc3C2)oc2ccc(S(=O)(=O)N3CCCCCC3)cc12	n	u	u	8.91µM
NCCCC[C@H]1CN=C(N)N1CCC12CC3CC(CC(C3)C1)C2	n	3.7µM	9.3µM	n
Nc1ccc2nc(-c3cc(Cl)c(N)c(Cl)c3)[nH]c2c1	u	u	2.94µM	11.2µM
Cc1cc(C)cc(S(=O)(=O)c2cnc3ccccc3n2)c1	n	u	u	n
CC1CCCCC1NC(=O)COC(=O)c1ccc2c(c1Cl)C(=O)c1ccccc1C2=O (stereo unspecified)	n	n	n	25µM
CCCCCn1c(NC(=O)c2ccco2)c(C(=O)OCC)c2nc3ccccc3nc21	n	u	u	u
COCCNC(=O)COc1coc(CN2CCN(Cc3ccccc3)CC2)cc1=O	n	u	n	n
O=C(c1ccco1)N1CCc2[nH]nc(-c3ccccc3)c2C1	n	u	n	n
CCc1ccc(NC(=O)CSc2nc(NS(=O)(=O)c3ccccc3)cc(=O)[nH]2)cc1	n	4.1µM	u	u
O=C(CSCc1ccc(Cl)cc1)Nc1ccc(S(=O)(=O)N2CCOCC2)cc1	n	u	n	n
Cc1ccccc1-n1nc(C)c(N=O)c1N	n	n	n	n
CC1CC(C)CN(CCOc2ccc(Cl)cc2Cl)C1 (stereo unspecified)	n	u	10.4µM	n
O=C1C=C(c2ccccc2)C[C@@H](c2ccc(Cl)cc2)C1	n	u	2.6µM	n
CCOc1cc2[nH]c(=S)n(CCC(=O)N3CCc4ccccc4C3)c(=O)c2cc1OCC	n	9.3µM	u	n
C[C@@H]1CN([C@H](C)CO)C(=O)c2cc(Br)cnc2O[C@@H]1CN(C)Cc1ccc(-c2ccccc2)cc1	n	x	x	x
Cc1ccc(NC(=O)c2cccc3c2C(=O)N(C2CCCCC2)C3)c(C)c1	n	u	u	n
Cc1ccccc1C1c2[nH]c3ccccc3c2C[C@H]2C(=O)N(C3CC3)CC(=O)N12 (stereo partly specified)	n	3.7µM	11.7µM	n
O=C(COC(=O)c1cc(S(=O)(=O)N2CCOCC2)c(Cl)cc1Cl)NCc1ccco1	n	x	x	n
CCc1nc2ccc(C(=O)NCCCn3ccnc3)cn2c1N(C)C(=O)COc1ccccc1	n	x	x	x
O=C(Nc1ncn[nH]1)c1cccc(F)c1	n	1.47µM	n	n
SMILES	AMA1 RON2 block	Pf growth 96h	Pf growth 48h	HCV inh
COc1ccc2nc3cc(Cl)ccc3c(Nc3cc(CN4CCCC4)c(O)c(CN4CCCC4)c3)c2n1	x	u	0.052µM	x
CCn1c(C(=O)OC)cc2c1ccn2-c1ccc(F)cc1	n	x	n	4.5µM
COc1ccc(NC(=O)Cn2nnc(C(=O)NCc3ccc4c(c3)OCO4)c2N)c(OC)c1	n	n	n	n
O=C(Cc1ccccc1)Nc1ccc(NC(=O)Cc2ccccc2)c(Cl)c1	n	u	n	n
COc1cc2sc3cc(NCc4ccc5c(c4)OCO5)ccc3c(=O)c2cc1OC	n	x	x	u
Cc1cc(NC(=O)COC(=O)C(Nc2ccc(C(F)(F)F)cc2Cl)C(C)C)no1 (stereo unspecified)	n	u	u	u
CCOCCCNC(=O)c1cn(CC)c2ccc(S(=O)(=O)N(C)C3CCCCC3)cc2c1=O	n	u	9.3µM	n
Cc1cc(C)cc(-n2c(C)cc(C(=S)N3CCOCC3)c2C)c1	n	n	12µM	n
O=C(NCc1ccco1)C(C(=O)c1ccc(F)cc1)n1ccccc1=O (stereo unspecified)	u	n	n	n
CCn1nc(C)c(NC(=O)c2cnn3c(C(F)F)cc(-c4ccccc4)nc23)c1C	n	u	u	14µM
Cc1cc(C(=O)CSc2nc(N)cc(=O)[nH]2)c(C)n1-c1ccc(OC(F)F)cc1	n	n	n	u
CCOC(=O)N1CCC(N2Cc3cccc(C(=O)NCc4ccc(OC)cc4)c3C2=O)CC1	x	n	7.4µM	n[0.335 µM]
COc1ccc(-n2c(SCC(N)=O)nnc2-c2ccc(NS(=O)(=O)c3ccc(C)cc3)cc2)cc1	n	10.4µM	x	n
